gsp antagonist: antagonists of gsp mutant (McCune-Albright syndrome). AID 624288. 340,000 compounds, 0.4% hits. Potency, µM (doses to about 76.9 µM), for inactives: top-dose activity change, negative = inhibition, usual class: inhibitors. gsp-mutant cells, cAMP HTRF, 30 min; calls by dose curve; cell line not stated here;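 note: intracellular cAMP measured with PDE inhibitor Ro 20-1724 present during compound exposure; potency is the fitted concentration of half-maximal effect; % is set by controls: 0 for no effect and ±100 for the full control effect; nearly all actives have a fitted effect of over 65% in size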
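Cells in G418 medium, seeded 16-24 h, 37C; buffer exchange to DPBS + 1 mM CaCl2, 0.5 mM MgCl2, 0.05% BSA; cpds in DMSO + […] (300 uM stock), 30 min 37C; HTRF cAMP detection.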
gsp ag: agonists of gsp mutant (McCune-Albright syndrome) | gsp mutant cells, cAMP HTRF, 30 min | Potency, µM (highest dose often 76.9 µM), for inactives: top-dose activation (cAMP increase), actives largely listed as activators | 340,000 compounds, 0.13% hits; active = well fitted activation curve with a large enough effect; inconclusive = small, poorly fitted or top-dose-only effect, or another doubt; inactive = no such curve, though single readings can be large or run the other way; cell line not stated here;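 note: phosphodiesterase inhibitor Ro 20-1724 added with compounds to block cAMP breakdown; potency is the fitted concentration of half-maximal effect; nearly all actives have a fitted effect of over 60% in size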
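Cells in DMEM/10% FBS with G418 were pretreated with compounds in DMSO plus […] (300 uM stock) for 30 min at 37C. cAMP was measured by HTRF (cAMP-d2 plus anti-cAMP antibody-K) after 30 min at room temperature.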
RXFP1 ag: activates the human relaxin receptor RXFP1 | Q9HBX9 | HEK293T-RXFP1 cAMP TR-FRET, 30 min; response scale: percent of porcine relaxin response, buffer zero | Potency, µM (highest dose often 57.5 µM), without a hit: at the highest dose activation, usual class: activators | 370,000 compounds, 0.3% hits; note: potency is the fitted concentration of half-maximal effect; % is set by controls: 0 for no effect and ±100 for the full control effect; nearly all actives have a fitted effect of over 60% in size
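Agonist response is measured as cAMP accumulation in an RXFP1-transfected HEK293T line under PDE4 inhibition. Values are scaled between buffer-only and 29 nM porcine relaxin, and EC50s come from standard Hill equation fits.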
RXFP1 antag: antagonists of human relaxin receptor RXFP1; activity change, negative = inhibition, % at 57.5 µM; Q9HBX9; 350,000 compounds, 0.59% hits; AID 1259400; HEK293-RXFP1, relaxin-stimulated cAMP HTRF, 30 min; active compounds read low;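 active = activity change of -60% or lower, but not beyond a set lower limit; inconclusive = change between -60% and -40%, or beyond the set limit; inactive = change above -40%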; note: % is set by controls: 0 for no effect and ±100 for the full control effect
PTHR1 ag: agonists of human PTHR1 parathyroid hormone receptor; HEK293 GP2 PTHR1 cells, GloSensor cAMP luminescence, 1 h; Potency, µM (highest dose often 115 µM), without a hit: at the highest dose activation, actives largely listed as activators; 410,000 compounds, 0.075% hits; note: potency is the fitted concentration of half-maximal effect; nearly all actives have a fitted effect of over 55% in size
Target sequence (Q03431 whole entry, looked up): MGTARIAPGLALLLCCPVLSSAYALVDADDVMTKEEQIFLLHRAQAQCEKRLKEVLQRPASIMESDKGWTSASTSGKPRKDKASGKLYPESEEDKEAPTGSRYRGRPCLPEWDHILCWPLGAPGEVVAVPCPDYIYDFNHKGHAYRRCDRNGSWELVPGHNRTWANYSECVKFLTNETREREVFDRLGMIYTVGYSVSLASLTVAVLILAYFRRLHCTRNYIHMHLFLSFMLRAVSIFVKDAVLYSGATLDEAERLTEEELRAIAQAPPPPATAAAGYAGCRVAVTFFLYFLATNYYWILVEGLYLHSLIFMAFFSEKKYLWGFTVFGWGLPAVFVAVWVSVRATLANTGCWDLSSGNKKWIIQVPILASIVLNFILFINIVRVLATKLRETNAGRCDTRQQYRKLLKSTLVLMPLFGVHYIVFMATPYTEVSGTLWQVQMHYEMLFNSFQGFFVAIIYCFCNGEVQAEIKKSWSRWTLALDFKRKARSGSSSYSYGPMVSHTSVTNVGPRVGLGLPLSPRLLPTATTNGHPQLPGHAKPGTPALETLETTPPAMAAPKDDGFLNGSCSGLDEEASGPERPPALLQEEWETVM
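HEK-293-derived GP2 cells expressing PTHR1 and a GloSensor cAMP reporter, 3,000/well, plated overnight, given luciferin plus IBMX (each 0.5 mM as added) for 1 h at 37 °C, then compound for 1 h at 37 °C. Luminescence was read after 15 min at room temperature.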
Starred values were filed as active, the others as inactive; ! = not active in a repeat; [ ] = another dose, or the depositor's remark. Compounds with a hit are over-represented: about 1% of the library has one in this group of screens. Unless noted, calls come from the whole dose curve; as a rule, active = well fitted curve in the direction sought with a large enough effect; inconclusive = small, poorly fitted or top-dose-only effect, or another doubt; inactive = no such curve, though single readings can be large; an effect the other way counts as inactive or inconclusive.

For Cn1c(SCC(=O)Nc2nccs2)nnc1-c1ccc(S(=O)(=O)N2CCCC2)cc1 the results were gsp antagonist -25%, gsp ag 16%, RXFP1 ag 1%, RXFP1 antag -14 and PTHR1 ag -1%[57.5 µM].
For Cc1nc2ncnn2c(N2CCCC(C(=O)Nc3ccc4c(c3)CCC4)C2)c1C (centres undefined) the results were gsp antagonist 40µM*, gsp ag inconclusive, RXFP1 ag -2%, RXFP1 antag -4 and PTHR1 ag inactive.
O=C1NC(=S)S/C1=C/c1ccc(Oc2cnccn2)cc1 was read as gsp antagonist 11µM*, gsp ag 1%[15.4 µM], RXFP1 ag -1%, RXFP1 antag -24 and PTHR1 ag -37%.
`Cc1[nH]c2ccc(C(=O)NCCN3CCCCCC3)cc2c1C` gave gsp antagonist -1%, gsp ag 19%, RXFP1 ag -8%, RXFP1 antag -5 and PTHR1 ag inactive.
Screening CCCN1CCN(CC2=C(C(=O)OCC)C(c3ccc(OC(C)C)cc3)NC(=O)N2)CC1 (centres undefined) returned RXFP1 ag -2% and PTHR1 ag -21%.
Screening O=C(Nc1ccc2nc(SCC(=O)N3CCOCC3)sc2c1)c1ccc(Br)cc1 returned RXFP1 ag 11%, RXFP1 antag -19 and PTHR1 ag -18%.
For CCCNC(=O)C1CCC(Cn2c(=O)c3sccc3n(CC(=O)NCc3cccc(OC)c3OC)c2=O)CC1 (centres undefined) the results were RXFP1 ag 22µM* and PTHR1 ag inconclusive.
`O=C(COC(=O)CNC(=O)c1ccc(Br)o1)Nc1ccc2c(c1)OCCO2` gave gsp antagonist 50µM*, gsp ag -114%, RXFP1 ag 0%, RXFP1 antag 3 and PTHR1 ag -2%[57.5 µM].
Screening CCOc1ccc(C(=O)N(Cc2ccc(C(C)C)cc2)Cc2ccco2)cc1 returned RXFP1 ag 3%, RXFP1 antag -79* and PTHR1 ag -2%.
COc1cccc(N2CCN(c3ncnc4c3[nH]c3ccc(F)cc34)CC2C)c1 (centres undefined) was read as gsp antagonist 3.5µM*, gsp ag -17%, RXFP1 ag 5%, RXFP1 antag -69* and PTHR1 ag -21%[57.5 µM].
Cn1cc(S(=O)(=O)N2CCCCCC2)cc1C(=O)N1CCN(c2cccc(C(F)(F)F)c2)CC1 was read as RXFP1 ag 4% and PTHR1 ag -34%.
CCN(CC(=O)Nc1ccc(NC(C)=O)cc1)C(=O)CCCN1C(=O)c2ccccc2C1=O was read as gsp antagonist 16%, gsp ag 16%[15.4 µM], RXFP1 ag 2%, RXFP1 antag -10 and PTHR1 ag inactive.
CC(=O)c1cc(-c2ccc(F)cc2)n(CCC(=O)Nc2nc3ccc(C)cc3s2)c1C was read as RXFP1 ag 1%, RXFP1 antag -28 and PTHR1 ag -7%.
For COC(=O)c1ccc(CC(=O)c2nc3ccccc3s2)cc1 the results were gsp antagonist 2%, gsp ag 5%[15.4 µM], RXFP1 ag 23%, RXFP1 antag 13 and PTHR1 ag -9%.
`O=C(OCC(=O)N1CCCC1)c1ccc(S(=O)(=O)Nc2ccccc2)cc1` gave gsp antagonist 11µM*, gsp ag -72%, RXFP1 ag -1%, RXFP1 antag -5 and PTHR1 ag -9%.
O=C1Nc2ccccc2C12OCC(COc1ccc(Cl)cc1)O2 (centres undefined) was read as gsp antagonist -25%, gsp ag 8%, RXFP1 ag 1%, RXFP1 antag -11 and PTHR1 ag inactive.
`Cc1n[nH]c(C)c1S(=O)(=O)N1CCCC(C(=O)N2CCN(c3ccc(Cl)cc3)CC2)C1` (centres undefined) gave gsp antagonist 35µM*, gsp ag -45%, RXFP1 ag -3%, RXFP1 antag -31 and PTHR1 ag -17%[57.5 µM].
Screening Cn1c(=O)c([N+](=O)[O-])c(Cl)c2ccccc21 returned gsp antagonist 28µM*, gsp ag -2%[15.4 µM], RXFP1 ag 2%, RXFP1 antag -80* and PTHR1 ag -29%.
Screening O=C(NCc1ccccc1)c1nc(S(=O)(=O)Cc2ccc(F)cc2)ncc1Cl returned RXFP1 ag 0%, RXFP1 antag -116* and PTHR1 ag -42%.
Screening CC1CCCCN1C(=O)COC(=O)C1CCN(S(=O)(=O)c2ccc(Cl)c(C(F)(F)F)c2)CC1 (centres undefined) returned gsp antagonist 5%, gsp ag 0%[15.4 µM], RXFP1 ag 1%, RXFP1 antag -65* and PTHR1 ag -33%.
CCOC(=O)c1c(C)n(-c2ccccc2)c2ccc(OC(=O)c3cccc(OC)c3OC)cc12 was read as RXFP1 ag -1%, RXFP1 antag -10 and PTHR1 ag -7%.
Cc1[nH]c2ccc(C(=O)NCCCN3CCCCC3)cc2c1C was read as gsp antagonist 4%, gsp ag -5%, RXFP1 ag 1%, RXFP1 antag -10 and PTHR1 ag 18µM*!.
For Cc1oc(-c2ccccc2)nc1CCC(=O)c1ccc(CC2SC(=O)NC2=O)cc1 (centres undefined) the results were RXFP1 antag -37.
O=C(N/N=C/c1ccccc1C(=O)O)c1cc(-c2ccc3c4c(cccc24)CC3)n[nH]1 was read as gsp antagonist -14%, gsp ag 2%[15.4 µM], RXFP1 ag 0%, RXFP1 antag -65* and PTHR1 ag inactive.
Cc1ccc2[nH]c(=O)c3cc(C(=O)NCc4cccc(Cl)c4)sc3c2c1 was read as RXFP1 ag 5% and PTHR1 ag inactive.
Screening CCOC(=O)c1c(/C=N/Nc2ccccc2)c2sc(C)cc2n1C returned RXFP1 ag 5%.
`Cc1noc(C)c1C(=O)N1CCCC(C(=O)c2ccc(Cl)cc2)C1` (centres undefined) gave gsp antagonist 14%, gsp ag -25%[15.4 µM], RXFP1 ag 1%, RXFP1 antag -14 and PTHR1 ag inactive.
`Oc1ccc(/C=N/N(Cc2ccccc2)c2ccccc2)c(O)c1O` gave gsp antagonist 8%, gsp ag 3%[15.4 µM], RXFP1 ag -1%, RXFP1 antag -92* and PTHR1 ag -8%.
For CCOC(=O)c1nc(Nc2cc(C)cc(C)c2)c2ccccc2n1 the results were gsp antagonist 7.9µM*, gsp ag -5%[15.4 µM], RXFP1 ag 1%, RXFP1 antag -31 and PTHR1 ag -11%.
Screening CCC(Sc1nc2cc3c(cc2c(=O)n1CCCC(=O)NCc1ccc(OC)cc1)OCO3)C(=O)NCCCOC (centres undefined) returned RXFP1 ag 0%, RXFP1 antag -77* and PTHR1 ag inactive.

Compound activity: PubChem, National Center for Advancing Translational Sciences (NCATS)
